From PubChem
Compounds with a hit are over-represented: about 10% of the library has one in this group of screens.
HP1b chromo inh: HTS for Inhibitors of HP1-beta Chromodomain Interactions with Methylated Histone Tails | Chromobox protein homolog 1 (Homo sapiens), P83916 | AlphaScreen HP1-beta / biotin-H3K9me3 peptide binding | Potency, µM (titrated, usually from 114 µM), most hits filed as inhibitors | actives 0.56% (n = 390,000) | AID 540317, 2011; further: nearly all actives have a fitted effect of over 70% in size
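HP1-beta protein (50 nM final) preincubated 30 min at room temperature with biotinylated H3(1-18)K9me3 peptide (50 nM) in PBS pH 7.4, 0.01% Tween-20, then compound added for 30 min. AlphaScreen streptavidin donor/nickel chelate acceptor beads (10 ug/mL final), 30 min dark, luminescence read.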
JMJD2A Tudor inh: qHTS Assay for Inhibitors of JMJD2A-Tudor Domain | Lysine-specific demethylase 4A (Homo sapiens), O75164 | AlphaScreen JMJD2A-Tudor / H3K4me3 peptide binding | Potency, µM (top dose mostly 114 µM), usual class: inhibitors | actives 4.4% (n = 390,000); further: nearly all actives have a fitted effect of over 50% in size
Target sequence (O75164 whole entry, looked up, the tested form may be a part): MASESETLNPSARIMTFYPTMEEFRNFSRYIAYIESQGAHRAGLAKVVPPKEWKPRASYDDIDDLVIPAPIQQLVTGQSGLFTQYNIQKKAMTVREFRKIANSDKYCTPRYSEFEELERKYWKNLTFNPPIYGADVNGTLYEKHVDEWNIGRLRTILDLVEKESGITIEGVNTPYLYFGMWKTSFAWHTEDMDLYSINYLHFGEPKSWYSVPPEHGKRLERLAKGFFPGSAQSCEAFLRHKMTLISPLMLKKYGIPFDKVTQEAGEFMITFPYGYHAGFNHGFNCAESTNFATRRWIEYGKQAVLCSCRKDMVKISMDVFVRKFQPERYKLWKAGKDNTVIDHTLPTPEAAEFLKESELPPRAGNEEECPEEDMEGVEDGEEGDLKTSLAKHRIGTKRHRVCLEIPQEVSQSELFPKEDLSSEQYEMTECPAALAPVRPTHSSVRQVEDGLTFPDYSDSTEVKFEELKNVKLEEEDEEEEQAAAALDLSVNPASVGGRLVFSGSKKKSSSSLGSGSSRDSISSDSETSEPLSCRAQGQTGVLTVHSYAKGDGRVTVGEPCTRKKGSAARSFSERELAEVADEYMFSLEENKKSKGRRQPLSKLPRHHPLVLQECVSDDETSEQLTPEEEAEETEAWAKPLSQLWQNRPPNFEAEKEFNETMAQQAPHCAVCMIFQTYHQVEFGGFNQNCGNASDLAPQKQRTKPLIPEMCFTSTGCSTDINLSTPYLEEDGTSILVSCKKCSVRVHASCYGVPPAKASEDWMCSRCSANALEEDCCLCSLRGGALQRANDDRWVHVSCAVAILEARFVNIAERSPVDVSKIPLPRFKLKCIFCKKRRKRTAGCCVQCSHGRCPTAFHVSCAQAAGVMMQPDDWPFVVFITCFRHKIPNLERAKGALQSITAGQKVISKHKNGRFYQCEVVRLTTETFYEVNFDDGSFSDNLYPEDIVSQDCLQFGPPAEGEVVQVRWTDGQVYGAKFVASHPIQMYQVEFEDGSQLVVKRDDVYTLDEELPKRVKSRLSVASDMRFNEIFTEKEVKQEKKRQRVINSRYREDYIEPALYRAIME
BAZ2B inh: qHTS Assay for Inhibitors of BAZ2B. Potency, µM (highest dose often 114 µM), hits mostly inhibitors. Bromodomain adjacent to zinc finger domain protein 2B (Homo sapiens), Q9UIF8. AlphaScreen BAZ2B-H3K14Ac peptide displacement. actives 4.4% (n = 360,000); further: nearly all actives have a fitted effect of over 60% in size
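In this displacement format the biotinylated H3(5-23) peptide acetylated at Lys14 serves as ligand at 50 nM, with BAZ2B at 50 nM in PBS pH 7.4 containing 0.01% Tween-20. Donor and acceptor beads are 10 ug/mL final.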
GLS inhibitor: qHTS for Inhibitors of Glutaminase (GLS); GLS enzymatic activity, qHTS titration; Potency, µM (top dose mostly 45.5 µM), actives largely listed as inhibitors; actives 0.21% (n = 410,000); AID 624170, 2012
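Enzyme dispensed in phosphate buffer (45 mM, pH 8.2, 0.02% Tween-20), compounds pinned in, then 1 mM L-glutamine solution and the glutamate oxidase–HRP–Amplex Red mix added; fluorescence read immediately and again after 30 min at room temperature.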
G9a inh: qHTS Assay for Inhibitors of Histone Lysine Methyltransferase G9a; G9a H3K9 monomethylation, AlphaScreen, 2 h; Histone-lysine N-methyltransferase EHMT2 (Homo sapiens), Q96KQ7; AID 504332, 2011; Potency, µM (highest dose often 102 µM), usual class: inhibitors; actives 8.8% (n = 350,000); further: nearly all actives have a fitted effect of over 75% in size
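Chemiluminescent proximity detection of H3K9 monomethylation, read after 10 min bead incubation in the dark. Reaction: 20 nM G9a, 500 nM biotin-H3K9 peptide, 20 uM SAM cofactor, 2 h, room temperature, following 15 min enzyme-compound preincubation.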
Large screens that a line does not name were inactive. The call rests on the fitted dose curve; in most records, active means well fitted curve in the direction sought with a large enough effect; inconclusive means small, poorly fitted or top-dose-only effect, or another doubt; inactive means no such curve, though single readings can be large; an effect the other way counts as inactive or inconclusive.

CCOc1ccc(CC(=O)Nc2nnc3n2CCS3)cc1	JMJD2A Tudor inh 56µM
O=S(=O)(N/N=C/c1ccccc1F)c1ccccc1	JMJD2A Tudor inh inconclusive, G9a inh inconclusive
O=C1ON=C(c2ccccc2)/C1=C/c1ccc(O)cc1	G9a inh 50µM
CCS(=O)(=O)N1CCN(Cc2ccc([N+](=O)[O-])cc2)CC1	HP1b chromo inh inconclusive, JMJD2A Tudor inh 5.6µM, BAZ2B inh 50µM, G9a inh inconclusive
COc1cc2[nH]c(=S)n(Cc3ccco3)c(=O)c2cc1OC	G9a inh 3.5µM
C=C(C)CSC1=C(C#N)C(c2ccccc2Cl)CC(=O)N1 (stereo unspecified)	HP1b chromo inh inconclusive, JMJD2A Tudor inh inconclusive, G9a inh 45µM
CCCOc1ccc(/C=C2/C(=O)ON=C2C)cc1OCC	G9a inh 44.7µM
C=CCNC(=O)C(=O)N/N=C/c1cccc(Br)c1	none
Cc1cc(C)nc(NS(=O)(=O)c2ccc(NC(=O)CSc3nc(-c4ccccc4)c(C#N)c(=O)[nH]3)cc2)n1	G9a inh 79µM (no result: BAZ2B inh)
COc1cc(N=c2ssnc2Cl)cc(OC)c1OC	JMJD2A Tudor inh inconclusive, BAZ2B inh 28µM, GLS inhibitor inconclusive, G9a inh inconclusive
COc1ccc(OC)c(C(c2nnnn2CC2CCCO2)N2CCN(C3CCCC3)CC2)c1 (stereo unspecified)	BAZ2B inh inconclusive, G9a inh inconclusive
CC(=O)N1c2ccc(S(=O)(=O)N3CCC(C(=O)N4CCN(c5ccccc5F)CC4)CC3)cc2CC1C (stereo unspecified)	none (no result: G9a inh)
Cc1nn(C)c(=S)[nH]c1=S	none (no result: BAZ2B inh, G9a inh)
Cc1ccc(S(=O)(=O)CCC(=O)OCC(=O)N2CCN(c3ccccc3)CC2)cc1	none
CCOC(=O)C(=NC(C)CC)NNc1cccc(C(F)(F)F)c1 (stereo unspecified)	BAZ2B inh inconclusive, G9a inh inconclusive
Cc1ccc(-n2cc(CN(C)Cc3nccn3C)c(-c3ccc(F)cc3)n2)cc1	HP1b chromo inh inconclusive, JMJD2A Tudor inh 45µM, BAZ2B inh 20µM (no result: G9a inh)
CCOC(=O)C1CCCN(Cc2ccc(OC)c(OCc3ccccc3)c2)C1 (stereo unspecified)	HP1b chromo inh inconclusive, JMJD2A Tudor inh 28.2µM, G9a inh 44.7µM
Brc1ccc(CN2CCN(c3ccccn3)CC2)s1	HP1b chromo inh inconclusive, JMJD2A Tudor inh 7.9µM, BAZ2B inh 45µM, G9a inh 14µM
Cc1cc(/N=C/C=C2\N(C)c3ccccc3C2(C)C)n(CCC#N)n1	JMJD2A Tudor inh inconclusive, BAZ2B inh inconclusive, G9a inh 50.1µM
CCOC(=O)CSc1nc2c(c(=O)[nH]c(=O)n2C)n1CCc1ccccc1	none
CC(=O)Nc1ccc(S(=O)(=O)N(C)CC(=O)Nc2ccccc2N2CCCC2)cc1	G9a inh 45µM
O=C(C[n+]1ccc(C(=O)N/N=C/c2ccc(OCc3ccccc3)cc2)cc1)c1ccccc1	G9a inh inconclusive
CCCCC(=O)Nc1cc(Cl)ccc1C(=O)O	BAZ2B inh inconclusive, G9a inh 25µM
COc1cccc(C2C(C#N)=C(N)Oc3cc(C)n(Cc4ccco4)c(=O)c32)c1 (stereo unspecified)	G9a inh 50.1µM
COC(=O)COc1ccc(S(=O)(=O)N2CCN(c3ccccc3)CC2)cc1	none
Cc1c(OCC(=O)NCCCn2ccnc2)ccc2c3c(c(=O)oc12)CCC3	none
CCN(C(=O)CSc1nnc(Nc2cccc(C)c2C)s1)C1CCS(=O)(=O)C1 (stereo unspecified)	none
COc1cccc(C2/C(=C(\O)c3ccc4c(c3)OCO4)C(=O)C(=O)N2CCN(C)C)c1OC (stereo unspecified)	G9a inh inconclusive
COc1cccc(-c2nc(CS(=O)(=O)CC(=O)Nc3cccc(C(C)=O)c3)c(C)o2)c1	JMJD2A Tudor inh inconclusive, BAZ2B inh inconclusive
CCOC(=O)CSc1ccc(S(=O)(=O)N(CC)CC)cc1[N+](=O)[O-]	G9a inh 45µM
CS(=O)(=O)N(CC(=O)N1CCCCC1)c1cccc(F)c1	BAZ2B inh inconclusive (no result: G9a inh)
Cc1ccc2c(CC(=O)N3CCOCC3)coc2c1	none
Cc1ccc(C2=C/C(=C/c3cccnc3)C(=O)O2)c(C)c1	G9a inh inconclusive
Cc1ccc(CNS(=O)(=O)c2ccc3[nH]c4c(c3c2)CCCC4)cc1	JMJD2A Tudor inh inconclusive, G9a inh inconclusive
